According to PubChem BioAssay AID1220 (Sanford-Burnham Center for Chemical Genomics, 2008):
Hit rate of the full screen: of about 190,000 compounds, about 1,300 (0.68%) were called active. The sample as a whole holds a higher share of actives than the screen did. Unmarked numbers belong to inactive results. No stated cut-off is given here; in the data, active means inhibition above about 50%; inactive means the rest.

Each compound was assayed against Mannose-6-phosphate isomerase (Homo sapiens) (UniProt P34949) (assay: human PMI inhibitors, high substrate, primary screen, biochemical, fluorescence intensity, high mannose 6-phosphate (AID 1220)). Conditions: recombinant PMI enzyme, coupled fluorescence intensity; at 20 µM; stronger effect = higher value.
Sequence of Mannose-6-phosphate isomerase (Homo sapiens) (P34949 whole entry, looked up): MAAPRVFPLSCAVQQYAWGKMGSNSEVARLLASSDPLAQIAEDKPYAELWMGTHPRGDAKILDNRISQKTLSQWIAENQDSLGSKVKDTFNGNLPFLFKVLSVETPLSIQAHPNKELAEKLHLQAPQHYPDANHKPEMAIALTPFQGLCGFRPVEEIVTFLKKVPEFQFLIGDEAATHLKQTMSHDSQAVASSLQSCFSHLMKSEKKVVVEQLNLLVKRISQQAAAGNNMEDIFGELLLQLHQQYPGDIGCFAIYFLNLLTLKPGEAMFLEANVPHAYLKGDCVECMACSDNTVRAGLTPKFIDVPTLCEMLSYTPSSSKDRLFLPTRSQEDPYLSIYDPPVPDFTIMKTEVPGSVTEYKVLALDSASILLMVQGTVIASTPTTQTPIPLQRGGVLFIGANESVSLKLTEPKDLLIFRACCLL

Row | Structure (SMILES) | inhibition
1 | CC1=CC(C)(C)N(C(=O)CSc2ncn[nH]2)c2ccccc21 | -9.5%
2 | Cc1ccc(NC(=S)Nc2ccc3nc(-c4ccccn4)c(-c4ccccn4)nc3c2)cc1C | 63.1% (active)
3 | N/C(=N\OS(=O)(=O)c1ccccc1)c1ccncc1 | -14.4%
4 | Oc1ccccc1/C=N/Nc1cc(N2CCCC2)nc(N2CCCC2)n1 | 52% (active)
5 | COc1cccc(-c2nnc(SCC(=O)Nc3cc(C)on3)n2C)c1 | -5.8%
6 | Cc1ccc(NC2c3ncccc3C(=O)N2c2ccccc2C)cc1C (stereo unspecified) | -17.7%
7 | CCN(CC)P(=O)(Nc1ccccc1Br)c1ccc(N(C)C)cc1NC(=O)c1ccco1 (stereo unspecified) | 16.4%
8 | COc1cc(C2C(C#N)=C(N)OC3=C2C(=O)CCC3)c([N+](=O)[O-])cc1OC (stereo unspecified) | 52% (active)
9 | C/C(CC(=O)Nc1cccc(Cl)c1Cl)=N\NC(=O)c1ccccc1Br | 50.8% (active)
10 | COc1ccccc1N=C(C)C1=C(O)CSC1=O | 54.1% (active)
11 | Fc1ccc(CN2CCCCCCC2)cc1 | -6.8%
12 | Cc1cc(C)n(-c2nc(NCc3cccnc3)c3c4c(sc3n2)COC(C)(C)C4)n1 | 6.9%
13 | COc1ccc(OCC(=O)Nn2c(-c3ccc(C)cc3)nc3ccccc3c2=O)cc1 | 12.7%
14 | S=C(NCc1ccc2c(c1)OCO2)Nc1ccc2nsnc2c1 | 53.7% (active)
15 | COCCn1c(=O)c2c(nc3n2CCN3c2ccc(C)cc2)n(C)c1=O | 0.4%
16 | O=C(c1ccc(-c2ccccc2)cc1)N1CCC(C(=O)N2CCCC2)CC1 | 5.4%
17 | O=C(CCC1COc2ccccc2O1)NCc1ccccc1 (stereo unspecified) | 0.9%
18 | COC(=O)c1c(C)nsc1NC(=O)Oc1ccccc1 | 50.4% (active)
19 | CCCCn1c2nc3ccccc3nc2c2c(=N)oc(C)nc21 | 30.1%
20 | O=C(O)CCCCCNS(=O)(=O)c1cccc2c1C(=O)c1ccccc1C2=O | 31.4%
21 | CC1OC(Nc2cccc3ccccc23)C(O)C(O)C1O (stereo unspecified) | 60.5% (active)

Row | Structure (SMILES) | inhibition
22 | CCOC(=O)c1c(-c2cccc([N+](=O)[O-])c2)csc1NC(=O)C1CC1 | 40.4%
23 | Cn1cccc1/C=N/NC(=O)C12CC3CC(CC(C3)C1)C2 | 2.4%
24 | COc1ccc(C2CC(=O)N3CN(c4ccccc4F)CSC3=C2C#N)cc1OC (stereo unspecified) | -0.4%
25 | Oc1ccc2ccccc2c1CN1CCCC1 | 67.8% (active)
26 | CC1=C(Sc2nc3ccccc3[nH]2)C(=O)NC(C)(C)C1 | 0.2%
27 | CCCC(=O)Nc1ccccc1N1CCN(C(=O)C(C)C)CC1 | -0.1%
28 | COc1ccc(OCC(O)COc2ccc(OC)cc2)cc1 | -1.9%
29 | Cc1cc(=O)n2ccccc2c1C#N | 3.5%
30 | CCOc1ccc2[nH]c(=O)c(CN(CCO)C(=O)c3ccccc3F)cc2c1 | -1%
31 | Oc1ccc(NC(=S)Nc2ccc(O)cc2)cc1 | 66.7% (active)
32 | CCCC(=O)NC(c1ccc(OC)c(OC)c1)c1cc(Cl)c2cccnc2c1O (stereo unspecified) | 48.4%
33 | CCCN1C(=O)C(Cc2nc3ccccc3c(=O)n2-c2ccccc2)c2ccccc21 (stereo unspecified) | 8.6%
34 | CCOc1cc(N2CCCC2)ccc1[N+](=O)[O-] | 53.4% (active)
35 | Cc1ccccc1CSCCC(=O)NCCc1ccccc1 | -6.4%
36 | CCn1c(C)nc2cc(C(=O)N/N=C/c3cccc(OC)c3O)ccc21 | -8.6%
37 | COc1ccc(CN2C(=O)Cc3c2nc(N)c2c(N)nc(N4CCCCC4)c(C#N)c32)cc1 | 37.8%
38 | COc1cccc2c(=O)c(SC(F)(F)C(F)C(F)(F)F)c(C)[nH]c12 (stereo unspecified) | 6.8%
39 | CC1CCCC(C)N1C(=O)CSc1nc2ccccc2s1 (stereo unspecified) | 0.3%
40 | CN(C)C(=S)Nc1ccc2ccccc2c1 | 3.2%
41 | CCCC(=O)OCCNc1cc(SCc2ccco2)c2nonc2c1[N+](=O)[O-] | 40.5%
42 | Cc1ccc(Nc2cc(C)nc3c(C)ccc([N+](=O)[O-])c23)cc1 | 10.2%

Row | Structure (SMILES) | inhibition
43 | O=C(CSc1nc(O)cc(=O)[nH]1)N1c2ccccc2Sc2ccccc21 | 7.8%
44 | CN1CCN(Cc2cc(Cl)c3cccnc3c2OC(=O)c2cccs2)CC1 | 50.4% (active)
45 | CC(=O)N(C)C1=C(N2CCOCC2)C(=O)c2ccccc2C1=O | 33.1%
46 | CCn1nc(C)c(C(=O)Nc2cc(Oc3ccc(Cl)cc3)cc([N+](=O)[O-])c2)c1C | 4.3%
47 | COc1ccc(/C=N/c2oc(C)c(C)c2C#N)c(OC)c1 | 51.5% (active)
48 | CCOC(=O)Cc1csc(NC(=O)CSc2nnc(-n3nc(C)cc3C)c3ccccc23)n1 | 6.3%
49 | COc1ccc(CCNC2CC(=O)N(CCc3ccc(OC)c(OC)c3)C2=O)cc1OC (stereo unspecified) | 1.6%
50 | Cc1ccc(S(=O)(=O)Nc2cccc3cccnc23)cc1 | 16.3%
51 | CC(C(=O)OCC(=O)Nc1ccc(S(=O)(=O)N2CCCCC2)cc1)N1C(=O)c2ccccc2C1=O (stereo unspecified) | 7.2%
52 | Cc1cc(NC(=O)c2ccc(Cl)cc2)n(CCOC(=O)c2ccc(Cl)cc2)n1 | 10.6%
53 | Cc1cc2nn(-c3cccc4ccccc34)nc2cc1NC(=O)c1cccs1 | 15.2%
54 | O=C(Oc1ccc(Cl)c2cccnc12)N1CCOCC1 | 8.2%
55 | CCOC(=O)c1ccc(CN(Cc2ccc(C)cc2)S(=O)(=O)c2cccc([N+](=O)[O-])c2)cc1 | -10%
56 | Cc1nn(-c2ccccc2)c2c1C1(C(=O)N(C)c3ccccc31)C(C#N)=C(N)O2 (stereo unspecified) | 21.9%
57 | Cc1ccc(OCC(=O)c2cc(C)n(-c3ccccc3)c2C)c([N+](=O)[O-])n1 | 21.3%
58 | CCOC(=O)c1cc2c(ccn2C)n1Cc1ccc(C#N)cc1 | 35.1%
59 | CC1=C(C)C(=O)C(N2CCOCC2)=CC1=O | -17.5%
60 | COc1cc(N2CCCC2)c(OC)cc1/C=C(/C#N)c1ccc(F)cc1 | 54.8% (active)
61 | O=C(NC1CC1)C1=C[C@@H](c2ccc(Br)cc2)C[C@@H](OCCCCO)O1 | -2.7%
